High-throughput results deposited in PubChem BioAssay by National Center for Advancing Translational Sciences (NCATS).
In the library only some 19% were active in any assay of this set; here they are far more common.
KB-3-1 tox – qHTS assay for MDR1-selective chemotherapeutics: Primary screen using the parental adenocarcinoma cell KB-3-1; KB-3-1 viability, CellTiter-Glo ATP luminescence, 72 h; Potency, µM (series often up to 46.1 µM), actives largely listed as cytotoxic; hit rate 1.4% among 400,000; note: nearly all actives have a fitted effect of over 60% in size
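Parental KB-3-1 viability, qHTS format: 72 h compound exposure, 37 °C; CellTiter-Glo; media-only wells and DMSO plates as controls; concentration-effect fits on corrected data.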
HT1080NT lethal – qHTS for induction of synthetic lethality in tumor cells producing 2HG: qHTS for the HT-1080-NT fibrosarcoma cell line; HT-1080-NT fibrosarcoma viability, CellTiter-Glo ATP luminescence, 48 h; Potency, µM (series often up to 46.1 µM), hits mostly cytotoxic; hit rate 1.6% among 360,000; AID 686970, 2013;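 note: NT is the 2HG producing partner of a matched IDH1 knockdown line; nearly all actives have a fitted effect of over 55% in size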
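HT-1080-NT; 750 cells/well; 5% FBS RPMI; 48 h compound, 37 degrees C; CellTiter-Glo luminescence; curve fitting and curve-class assignment.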
KB-V1 MDR tox – qHTS assay for MDR1-selective chemotherapeutics: Primary screen using the drug-selected MDR subline cells KB-V1 | KB-V1 MDR cells viability, CellTiter-Glo, 72 h | Potency, µM (titrated, usually from 46.1 µM), most hits filed as cytotoxic | hit rate 3.4% among 400,000; note: nearly all actives have a fitted effect of over 60% in size
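KB-V1, DMEM (no phenol red) + 10% FBS; cpd pin-transferred, titration series; 72 h, 37 degrees C; CellTiter-Glo, luminescence. Data normalized, curve-fit.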
TDP1 cell CPT – qHTS for Inhibitors of human tyrosyl-DNA phosphodiesterase 1 (TDP1): qHTS in cells in presence of CPT; Potency, µM (titrated, usually from 46.2 µM), usual class: inhibitors; chicken DT40 Tdp1-/-;hTDP1 cells + 20 nM CPT, ATP luminescence, 48 h; hit rate 12% among 420,000; AID 686979, 2013; note: nearly all actives have a fitted effect of over 55% in size
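Chicken DT40 Tdp1-/- cells complemented with human TDP1, 400 cells/well, exposed to compounds plus 20 nM camptothecin for at least 48 h at 37 C; viability read as ATP content by CellTiter-Glo luminescence.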
TDP1 cell noCPT – qHTS for Inhibitors of human tyrosyl-DNA phosphodiesterase 1 (TDP1): qHTS in cells in absence of CPT. DT40 Tdp1-/- hTDP1 cells, no CPT, ATP luminescence, 48 h. Potency, µM (highest dose often 46.2 µM), hits mostly inhibitors. hit rate 15% among 420,000. AID 686978, 2013; note: nearly all actives have a fitted effect of over 55% in size
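Growth of hTDP1-complemented DT40 Tdp1-knockout cells is measured by ATP luminescence after at least 48 hr compound exposure at 37 °C, with DMSO substituting for the 20 nM CPT used in the parallel screen.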
HT1080 IDH1KD tx – qHTS for induction of synthetic lethality in tumor cells producing 2HG: qHTS for the HT-1080-IDH1KD cell line; HT-1080 IDH1 knockdown viability, ATP luminescence, 48 h; Potency, µM (series often up to 46.1 µM), usual class: cytotoxic; hit rate 2% among 360,000; AID 686971, 2013
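% activity derives from luminescence (CellTiter-Glo), normalised to DMSO and no-cell wells. HT-1080-IDH1KD cells, 750/well, had 48 h compound exposure at 37 °C.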
Numbers stand for hits; . = inactive; ? = inconclusive; / = not tested or not shown; [ ] = dose if it differs, or a comment. Calls come from the whole dose curve; as a rule, active = well fitted curve in the direction sought with a large enough effect; inconclusive = small, poorly fitted or top-dose-only effect, or another doubt; inactive = no such curve, though single readings can be large; an effect the other way counts as inactive or inconclusive.

SMILES	KB-3-1 tox	HT1080NT lethal	KB-V1 MDR tox	TDP1 cell CPT	TDP1 cell noCPT	HT1080 IDH1KD tx
CC(=O)Nc1ccc(S(=O)(=O)N2CCN=C2SCc2ccc(F)cc2)cc1	.	.	.	18µM	26µM	.
CCN1CCC(N(Cc2ccc3c(c2)OCO3)C(=O)Nc2cc(Cl)ccc2C(=O)OC)CC1	16µM	/	?	13µM	7.3µM	/
Clc1cccc(-c2ccc(/C=N/n3cnnc3)o2)c1	.	.	?	.	.	.[9.24 µM]
COCCn1c(/C=C/c2ccccc2)nc2ccccc21	.	.	?	.	?	.
N#C/C(=C\C=C\c1ccccc1)C(=O)Nc1ccccc1	.	.	.	.	.	.
Cc1ccc(S(=O)(=O)NCCCN(C)C)cc1	.	.	.	.	.	.
COc1cccc(CNc2ncc(C(=O)Nc3cc(OC)c(OC)c(OC)c3)c(C)n2)c1	8.2µM	?	.	8.2µM	9.2µM	?
O=C(Cc1ccc(Cl)c(Cl)c1)Nc1ccccc1N1CCOCC1	.	.	.	23.1µM	?	.
O=C(O)C1CCCCN1C(=O)c1ccc(S(=O)(=O)N2CCCCCC2)cc1 (configuration not stated)	.	.	.	.	.	.
COc1cc(C[C@H](C)[C@H](C)Cc2ccc3c(c2)OCO3)ccc1O	.	.	.	?	?	.
CC(C)CC(=O)Nc1ccc(-c2cn3ccsc3n2)cc1	.	?	?	?	?	?
COc1ccc(-c2cc(C(=O)Nc3cc(Br)ccc3O)no2)cc1	?	.	?	?	?	.
CCc1ccc(NS(=O)(=O)c2ccc3c(c2)oc(=O)n3C)cc1	.	.	.	?	.	.
O=C(N/N=C/c1ccccc1O)c1cccc2ccccc12	.	?	?	5.8µM	4.11µM	9.2µM
O=C(Nc1cccnc1Oc1ccc(Cl)cc1)c1cccc2ccccc12	.	.	.	.	?	.
CC(C)(C)OC(=O)N1CCC(c2c(C(=O)N3CCN(c4ccccn4)CC3)cnn2-c2ccc(F)cc2F)CC1	.	/	.	?	?	/
CCc1ccc(NC(=O)CCNS(=O)(=O)c2cccc3nonc23)cc1	.	.	.	?	.	.
Cc1cccc(C)c1NC(=O)C(c1ccc(C(F)(F)F)cc1)n1c(=O)c(-c2ccccc2)nc2ccccc21 (configuration not stated)	.	.	.	?	?	.
CCCC(=O)N1c2nc(C(C)C)nn2C2(CCCCC2)[C@@H]2CCCC[C@@H]21	/	/	/	10µM	9.2µM	/
CCN(CC)S(=O)(=O)c1ccc(Cl)c(NC(=S)NC(=O)C2CCCC2)c1	.	.[9.24 µM]	.	23.1µM	18.4µM	?
CCOC(=O)N1CCC(N2CC34C=CC(O3)C(C(=O)Nc3ccc(OCC)cc3)C4C2=O)CC1 (configuration not stated)	?	.	.	.	.	?
N#CCc1nc(C(c2ccccc2)c2ccccc2)no1	.	.	.	.	.	.
CC1CCN(C(=O)c2cc(S(=O)(=O)N3CCCCC3)c[nH]2)CC1	.	.	.	.	?	.
CC(NC(=O)/C=C/c1ccc(Br)cc1)c1ccccc1 (configuration not stated)	.	.	?	16µM	?	.
Cc1ccc(N2CCN(C(=O)c3cc(S(=O)(=O)N4CCCCC4)c[nH]3)CC2)c(C)c1	.	/	.	16.4µM	16.4µM	/
SMILES	KB-3-1 tox	HT1080NT lethal	KB-V1 MDR tox	TDP1 cell CPT	TDP1 cell noCPT	HT1080 IDH1KD tx
CCOC(=O)C1CCCN(C(=O)c2sc(-c3ccccc3)nc2C)CC1 (configuration not stated)	.	?	.	?	14.6µM	.
Cc1ccc(NC(=O)c2cc(-c3ccco3)on2)cc1	.	.	.	15µM	?	.
COc1cccc(Nc2ncc3nc(CCc4ccccc4)c(=O)n(C4CC4)c3n2)c1	/	/	/	.	.	/
CC1=CCC2CC1C2(C)C (configuration not stated)	/	/	/	.	.	/
COc1ccc(CCN2C(=O)c3[nH]nc(-c4ccccc4O)c3C2c2ccccc2)cc1OC (configuration not stated)	16µM	?	23µM	18µM	21µM	33µM
O=[N+]([O-])c1ccc2c3n([n+]([O-])c2c1)CCN=C3c1ccc(Cl)cc1	?	.	.	9.2µM	15µM	.
CN(C)CC(C)(O)c1ccc2c(c1)CN(Cc1cccn1-c1cccnc1)CCO2 (configuration not stated)	/	/	/	.[9.04 µM]	.	/
S=C(NCc1ccc(Cl)cc1)Nc1ccncc1	?	?	.	8.2µM	?	.
O=C(NCCC1=CCCCC1)C1CCN(C(=O)c2ccc(Br)cc2)CC1	.	.	?	?	?	.
COCCNC(=O)c1cc(-c2ccccc2OC)on1	9.2µM	?	?	10µM	12µM	.
COc1ccc(-c2c(C)cc3oc(=O)cc(-c4ccccc4)c3c2C)cc1	.	.	?	23µM	?	.
O=[N+]([O-])c1ccccc1-c1ccc(CN2CCN(c3ccccc3)CC2)o1	.	.	.	.	.	.
CC(/C=N/NC(=O)c1cc(-c2ccccc2)nc2ccccc12)=C\c1ccco1	4.11µM	?	7.31µM	2.31µM	0.731µM	?
C=CCNC(=S)NNC(=O)c1ccc(OCCCC)cc1	.	.	.	.	.	.
COc1cc(OC)c(NC(=O)c2cc(C(C)=O)n3ccccc23)cc1Cl	.	/	.	7.3µM	?	/
Cc1c(NC(=O)c2cc3ccccc3o2)c(=O)n(-c2ccccc2)n1C	.	.	.	.	.	.
